Seven compounds from PubChem BioAssay (NCATS) can be followed below.

Inconclusive results are not listed. Calls of active or inactive are those of the source. Unless noted, calls follow the shape of the dose curve; as a rule, active = well fitted curve in either direction with a large enough effect (not every such curve was filed as active); inconclusive = small, poorly fitted or top-dose-only effect, or another doubt; inactive = flat fitted curve, though single readings scatter.

The target in experiment [1] is Lysosomal acid glucosylceramidase (Homo sapiens) (UniProt P04062). As to the kind of experiment: Glucocerebrosidase-p2 (AID 348; in the data active = potency below about 10 µM; also: potency is read from the fitted curve at half-maximal effect). The following applies: purified GBA, blue fluorogenic substrate, 40 min. An outline of the steps:
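Normal human glucocerebrosidase (0.2 nM) with blue fluorogenic substrate (80 uM final) in citrate/phosphate pH 5.9 with 10mM sodium taurocholate, 0.01% tween-20; 40 min RT, NaOH/glycine stop; fluorescence Ex 365/Em 440; AC50 from a titration from 0.6 nM upwards.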

Experiment [2] can be described thus: AP1 Signaling Pathway (AID 357). Also: % is scaled to controls: 0 for no effect and ±100 for the full control effect. To be noted: ME-180 AP-1-bla reporter, EGF-induced, beta-lactamase ratio, 5 h; at 7.69 µM (top of the series) unless noted. An outline of the steps:
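AP-1-bla ME-180 cells with beta-lactamase reporter under AP-1 response element, stimulated with EC50 EGF; compounds titrated, 5 hours at 37 degrees Celsius. CCF4 read at 460/530 nm ratio; positive and negative modulators judged by AC50.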

Experiment [3] deals with Cytochrome P450 1A2 (Homo sapiens) (UniProt P05177). The experiment is described as follows: p450-cyp1a2 (AID 410; calls by dose curve; also: potency is read from the fitted curve at half-maximal effect). To be noted: recombinant CYP1A2, luciferin-ME demethylation, luminescence; series mostly up to 57 µM. An outline of the steps: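 Luminescent demethylation readout: Luciferin-ME (100uM, equal to Km) turned over by 20nM CYP1A2 for 60 min at room temperature after NADPH regeneration addition, following 10 min compound preincubation. Normalization used 57 uM furafylline as full inhibition.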
Cytochrome P450 1A2 (Homo sapiens), sequence (P05177 whole entry, looked up): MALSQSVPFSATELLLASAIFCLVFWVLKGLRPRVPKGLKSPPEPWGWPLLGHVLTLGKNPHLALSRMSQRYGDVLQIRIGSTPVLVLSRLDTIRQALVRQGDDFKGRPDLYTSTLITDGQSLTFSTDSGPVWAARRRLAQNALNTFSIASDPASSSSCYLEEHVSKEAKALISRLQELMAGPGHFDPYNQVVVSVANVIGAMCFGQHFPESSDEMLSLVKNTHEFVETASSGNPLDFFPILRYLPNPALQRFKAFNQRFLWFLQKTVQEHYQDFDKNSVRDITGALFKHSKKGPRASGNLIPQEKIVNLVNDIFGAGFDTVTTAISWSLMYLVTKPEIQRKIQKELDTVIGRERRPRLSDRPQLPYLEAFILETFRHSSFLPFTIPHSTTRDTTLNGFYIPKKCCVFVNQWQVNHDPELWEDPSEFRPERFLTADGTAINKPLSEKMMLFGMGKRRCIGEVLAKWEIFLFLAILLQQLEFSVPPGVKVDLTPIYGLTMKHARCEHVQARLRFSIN

A short description of experiment [4]: Stat Signaling Pathway (AID 446).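 Also: ME-180 cervical cancer cells given 40 pM IL-6 alongside compound; SIE-controlled beta-lactamase reporter measured as 460/530 nm FRET emission ratio; % is scaled to controls: 0 for no effect and ±100 for the full control effect.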 The following applies: ME-180 SIE beta-lactamase reporter, IL-6 stimulated, 5 h; at 7.69 µM (top of the series) unless noted. An outline of the steps:
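Compound effects on IL-6-induced STAT reporter activity were measured in ME-180 cells. After overnight culture, cells were co-treated with 40 pM IL-6 for 5 hrs before beta-lactamase substrate loading at room temperature.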

Experiment [5] deals with Mitogen-activated protein kinase 10 (Mus musculus) (UniProt Q61831). As to the kind of experiment: JNK3 AlphaScreen Assay (AID 530).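 Also: kinase came from lysate of stimulated human HepG2 cells; signal reports phosphorylation of biotinylated GST-cJun 1-79 at Ser73 with 10 µM ATP; % is scaled to controls: 0 for no effect and ±100 for the full control effect.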 The following applies: JNK3 lysate, c-Jun phosphorylation; series mostly up to 57.1 µM. An outline of the steps: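 Activity was read by AlphaScreen after JNK3-containing HepG2 lysate (cytokine pre-activated) phosphorylated biotinylated GST-cJun with 10 uM ATP at room temperature. Phospho-Ser73 cJun antibody with Protein-A acceptor beads provided detection.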
In general terms: Bead proximity is the source of the signal in Alpha formats.

In experiment [6] the target is 3',5'-cyclic-AMP phosphodiesterase 4B (Homo sapiens) (UniProt Q07343). The experiment is described as follows: qHTS Assay for Inhibitors of PDE-IV (AID 607; active = well fitted activation curve with a large enough effect in the main read-out, with a control signal flat, not every such curve was filed as active; also: % of control where 0% means no effect). The following applies: HEK293 ACTOne CNG channel cells, membrane potential fluorescence; series mostly up to 22.9 µM. An outline of the steps: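 ACTOne HEK293 cells carry a modified cAMP-gated CNG channel and express endogenous PDE4; plated 1000 cells/well, compounds up to 22.9 uM final. Membrane-potential dye fluorescence (ex 535/em 590) was read; parental cells received 10 uM forskolin + 100 uM RO 20-1724.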
3',5'-cyclic-AMP phosphodiesterase 4B (Homo sapiens), sequence (Q07343 whole entry, looked up): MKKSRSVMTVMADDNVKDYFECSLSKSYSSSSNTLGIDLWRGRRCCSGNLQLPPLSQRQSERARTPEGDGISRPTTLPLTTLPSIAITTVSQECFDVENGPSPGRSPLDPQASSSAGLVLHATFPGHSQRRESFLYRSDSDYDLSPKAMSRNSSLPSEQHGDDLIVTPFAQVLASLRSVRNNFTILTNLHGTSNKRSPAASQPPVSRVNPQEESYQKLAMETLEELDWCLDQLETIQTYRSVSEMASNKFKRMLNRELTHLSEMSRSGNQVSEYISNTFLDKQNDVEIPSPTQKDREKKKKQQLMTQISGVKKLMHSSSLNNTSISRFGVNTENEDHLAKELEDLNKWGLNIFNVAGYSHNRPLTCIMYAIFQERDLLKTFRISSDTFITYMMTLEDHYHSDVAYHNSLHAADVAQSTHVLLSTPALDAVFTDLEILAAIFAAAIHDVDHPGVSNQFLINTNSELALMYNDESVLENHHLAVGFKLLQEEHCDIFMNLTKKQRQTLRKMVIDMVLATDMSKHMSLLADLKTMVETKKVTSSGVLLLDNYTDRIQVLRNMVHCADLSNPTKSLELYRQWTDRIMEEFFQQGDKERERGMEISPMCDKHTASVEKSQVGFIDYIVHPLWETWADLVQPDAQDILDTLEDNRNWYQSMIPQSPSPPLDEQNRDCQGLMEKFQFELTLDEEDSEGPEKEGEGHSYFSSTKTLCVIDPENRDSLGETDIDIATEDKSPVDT
On the technique in general: In qHTS, concentration-response curves come from the screen itself.

The nature of experiment [7]: qHTS Assay for Lipid Storage Modulators (AID 1519; calls by dose curve). To be noted: Drosophila S3 cells, BODIPY lipid droplet/cell ratio, laser cytometry, cells loaded with oleic acid; for activity change, negative = inhibition: at 57.5 µM (top of the series). An outline of the steps:
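Cells seeded at 5,000 per well were treated with compounds over a concentration series and loaded with oleic acid (400 uM, as added). Lipid droplet fluorescence (488 nm excitation, 500-530 nm channel) was read by laser-scanning cytometry and normalized to 20 uM Triacsin C.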

A short description of experiment [8]: Primary qHTS for small molecule stabilizers of the endoplasmic reticulum resident proteome: Secreted ER Calcium Modulated Protein (SERCaMP) assay (AID 1508630; active = well fitted curve in the direction sought with a large enough effect; an effect the other way counts as inactive or inconclusive; also: % is scaled to controls: 0 for no effect and ±100 for the full control effect). The following applies: SH-SY5Y GLuc-SERCaMP (Gaussia luciferase released on ER calcium loss) secretion, thapsigargin, luminescence; series mostly up to 38.4 µM. An outline of the steps: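 The SH-SY5Y reporter protocol was run at 3 concentrations up to 38.3 uM (primary) or 11 concentrations (follow-up): 16 h compound, 100 nM thapsigargin for 4 h, then extracellular luciferase luminescence.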

The target of experiment [9] is Glucocorticoid receptor (Homo sapiens) (UniProt P04150). As to the kind of experiment: GR-EFC Redistribution (AID 451; calls by dose curve; also: potency is read from the fitted curve at half-maximal effect). To be noted: CHO-K1 GR-EFC translocation, beta-gal luminescence, 2 h. An outline of the steps:
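CHO-K1 cells expressing nuclear EA and GR-ED fragments of b-gal; compounds titrated up to 46 uM final, 2 h at 37 C. GR nuclear translocation read as complemented b-gal luminescence after 1 h RT detection.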

Experiment [10] is described as follows: qHTS Assay for Identification of Small Molecule Agonists for Hypoxia Response Element Signaling Pathway (AID 914; active = well fitted activation curve with a large enough effect in the signal ratio, with a control signal flat, not every such curve was filed as active; the % refers to the signal ratio; also: % of control where 0% means no effect). The following applies: ME-180 (cervical carcinoma) HRE-bla reporter, beta-lactamase ratio, CoCl2, 17 h; activation: stronger effect = higher value. An outline of the steps: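 Compounds in a titration series were added to ME-180 reporter cells alongside an EC50 level of CoCl2. After 17 hours, beta-lactamase activity was read as the 460nm/530nm emission ratio of CCF4, giving AC50 values.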

The target of experiment [11] is Cytochrome P450 3A4 (Homo sapiens) (UniProt P08684). As to the kind of experiment: qHTS Assay for Activators of Cytochrome P450 3A4 (AID 885; active = well fitted curve in the direction sought with a large enough effect; an effect the other way counts as inactive or inconclusive; also: nearly all actives have a fitted effect of over 65% in size). To be noted: recombinant CYP3A4, Luciferin-PPXE luminescence, 60 min; series mostly up to 57.1 µM. An outline of the steps:
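CYP3A4 activity: Luciferin-PPXE O-dealkylation, 25uM substrate, 200mM KPO4, RT throughout. Read-out is luciferase luminescence; higher values reflect activation.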

The target of experiment [12] is Cytochrome P450 2C19 (Homo sapiens) (UniProt P33261). The experiment is described as follows: qHTS Assay for Inhibitors and Substrates of Cytochrome P450 2C19 (AID 899; active = well fitted curve in the direction sought with a large enough effect; an effect the other way counts as inactive or inconclusive; also: nearly all actives have a fitted effect of over 60% in size; also: potency is read from the fitted curve at half-maximal effect). The following applies: recombinant CYP2C19, luciferin-H EGE luminescence; series mostly up to 57.1 µM. An outline of the steps: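 Luminescent read-out of luciferin formed from Luciferin-H EGE (10uM, equal to KM). Enzyme 5nM in 50mM KPO4; compound added, 10 min at 37C, then NADPH regenerating system for 60 min at 37C. Full inhibition defined by 57uM ketoconazole.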
Cytochrome P450 2C19 (Homo sapiens), sequence (P33261 whole entry, looked up): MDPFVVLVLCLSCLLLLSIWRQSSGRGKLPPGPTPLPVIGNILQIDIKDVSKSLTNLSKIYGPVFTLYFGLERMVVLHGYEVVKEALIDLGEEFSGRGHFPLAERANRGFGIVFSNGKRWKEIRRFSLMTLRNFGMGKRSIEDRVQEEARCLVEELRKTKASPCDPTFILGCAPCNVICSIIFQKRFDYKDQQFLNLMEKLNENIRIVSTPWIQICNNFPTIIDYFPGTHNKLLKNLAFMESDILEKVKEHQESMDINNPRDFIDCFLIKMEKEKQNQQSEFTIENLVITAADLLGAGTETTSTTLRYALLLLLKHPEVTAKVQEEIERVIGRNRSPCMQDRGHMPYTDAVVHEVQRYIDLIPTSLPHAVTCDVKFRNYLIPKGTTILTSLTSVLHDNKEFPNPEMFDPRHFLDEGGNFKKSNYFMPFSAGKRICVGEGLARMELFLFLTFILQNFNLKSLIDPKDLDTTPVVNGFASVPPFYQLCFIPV

Experiment [13] addresses Cytochrome P450 2C9 (Homo sapiens) (UniProt P11712). The experiment is described as follows: qHTS Assay for Inhibitors and Substrates of Cytochrome P450 2C9 (AID 883; active = well fitted curve in the direction sought with a large enough effect; an effect the other way counts as inactive or inconclusive; also: potency is read from the fitted curve at half-maximal effect; nearly all actives have a fitted effect of over 60% in size). To be noted: recombinant CYP2C9, luciferin-H luminescence, 60 min; series mostly up to 57.1 µM. An outline of the steps: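 10nM CYP2C9 + 100uM Luciferin-H (=KM), 25mM KPO4; cpd 10 min 37C; NADPH regen, 60 min 37C; stop/detect with P450 Glo-Buffer 20 min; luminescence. Norm. to 57uM sulphaphenazole as full inhibition.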

The target in experiment [14] is Cytochrome P450 2D6 (Homo sapiens) (UniProt P10635). The experiment is described as follows: qHTS Assay for Inhibitors and Substrates of Cytochrome P450 2D6 (AID 891; active = well fitted curve in the direction sought with a large enough effect; an effect the other way counts as inactive or inconclusive; also: potency is read from the fitted curve at half-maximal effect; nearly all actives have a fitted effect of over 60% in size). To be noted: recombinant CYP2D6, luciferin-ME EGE luminescence; series mostly up to 57.1 µM. An outline of the steps: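 Luminescent read-out of luciferin formed by 5 nM human CYP2D6 demethylating 30 uM Luciferin-ME EGE (Km level) over 60 min at room temperature after NADPH regeneration addition. Data normalized to full inhibition by 1.43 uM quinidine.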
Cytochrome P450 2D6 (Homo sapiens), sequence (P10635 whole entry, looked up): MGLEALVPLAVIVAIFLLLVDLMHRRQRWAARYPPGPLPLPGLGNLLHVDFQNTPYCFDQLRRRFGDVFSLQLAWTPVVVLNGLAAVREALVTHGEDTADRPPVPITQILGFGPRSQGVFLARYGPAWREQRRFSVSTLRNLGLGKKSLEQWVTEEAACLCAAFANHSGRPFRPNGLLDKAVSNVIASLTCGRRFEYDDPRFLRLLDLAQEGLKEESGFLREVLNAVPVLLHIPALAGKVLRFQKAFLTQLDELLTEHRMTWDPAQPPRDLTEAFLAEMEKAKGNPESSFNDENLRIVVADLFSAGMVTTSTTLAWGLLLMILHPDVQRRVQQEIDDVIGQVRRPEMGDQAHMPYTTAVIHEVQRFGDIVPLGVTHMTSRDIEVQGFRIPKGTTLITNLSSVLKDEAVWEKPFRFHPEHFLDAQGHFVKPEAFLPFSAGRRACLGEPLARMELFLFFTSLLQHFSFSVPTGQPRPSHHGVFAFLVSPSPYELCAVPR

Setting [15] is: measured here: cell count channel max response.
Setting [16] is: measured here: lipid channel max response.

Glucocorticoid receptor (Homo sapiens), sequence (P04150 whole entry, looked up, the tested form may be a part): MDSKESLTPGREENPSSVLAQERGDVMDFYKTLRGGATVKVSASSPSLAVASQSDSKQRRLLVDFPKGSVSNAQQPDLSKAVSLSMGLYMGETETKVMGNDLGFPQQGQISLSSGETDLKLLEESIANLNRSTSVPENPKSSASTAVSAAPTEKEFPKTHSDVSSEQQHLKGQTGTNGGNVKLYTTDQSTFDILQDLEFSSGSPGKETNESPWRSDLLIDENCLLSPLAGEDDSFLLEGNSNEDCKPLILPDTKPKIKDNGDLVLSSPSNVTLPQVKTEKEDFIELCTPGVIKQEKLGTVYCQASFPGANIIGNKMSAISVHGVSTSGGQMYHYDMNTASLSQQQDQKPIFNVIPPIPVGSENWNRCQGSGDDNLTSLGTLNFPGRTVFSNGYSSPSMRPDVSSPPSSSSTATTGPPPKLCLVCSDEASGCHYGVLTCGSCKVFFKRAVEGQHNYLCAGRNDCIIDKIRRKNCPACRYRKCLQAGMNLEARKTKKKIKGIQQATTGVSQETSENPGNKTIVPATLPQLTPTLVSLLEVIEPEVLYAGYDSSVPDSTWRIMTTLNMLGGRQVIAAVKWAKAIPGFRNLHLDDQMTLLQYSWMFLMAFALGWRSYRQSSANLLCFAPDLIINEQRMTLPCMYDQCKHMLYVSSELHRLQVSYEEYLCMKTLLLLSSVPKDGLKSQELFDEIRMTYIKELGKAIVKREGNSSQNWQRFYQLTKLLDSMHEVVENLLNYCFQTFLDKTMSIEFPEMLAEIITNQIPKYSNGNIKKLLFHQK
Lysosomal acid glucosylceramidase (Homo sapiens), sequence (P04062 whole entry, looked up): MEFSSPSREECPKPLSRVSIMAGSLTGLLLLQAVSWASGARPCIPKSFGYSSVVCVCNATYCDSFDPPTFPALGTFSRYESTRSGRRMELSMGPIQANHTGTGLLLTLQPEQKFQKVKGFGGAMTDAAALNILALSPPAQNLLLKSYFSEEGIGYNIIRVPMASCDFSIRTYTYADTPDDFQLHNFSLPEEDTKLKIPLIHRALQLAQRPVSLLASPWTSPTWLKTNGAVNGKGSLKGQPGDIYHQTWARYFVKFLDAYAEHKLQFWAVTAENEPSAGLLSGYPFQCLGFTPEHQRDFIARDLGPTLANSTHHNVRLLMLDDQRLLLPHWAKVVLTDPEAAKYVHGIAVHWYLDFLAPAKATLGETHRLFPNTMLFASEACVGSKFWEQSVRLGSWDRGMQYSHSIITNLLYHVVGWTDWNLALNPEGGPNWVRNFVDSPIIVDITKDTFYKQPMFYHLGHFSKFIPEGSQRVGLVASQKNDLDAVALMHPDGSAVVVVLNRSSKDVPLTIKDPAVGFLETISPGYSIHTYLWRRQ
Cytochrome P450 3A4 (Homo sapiens), sequence (P08684 whole entry, looked up): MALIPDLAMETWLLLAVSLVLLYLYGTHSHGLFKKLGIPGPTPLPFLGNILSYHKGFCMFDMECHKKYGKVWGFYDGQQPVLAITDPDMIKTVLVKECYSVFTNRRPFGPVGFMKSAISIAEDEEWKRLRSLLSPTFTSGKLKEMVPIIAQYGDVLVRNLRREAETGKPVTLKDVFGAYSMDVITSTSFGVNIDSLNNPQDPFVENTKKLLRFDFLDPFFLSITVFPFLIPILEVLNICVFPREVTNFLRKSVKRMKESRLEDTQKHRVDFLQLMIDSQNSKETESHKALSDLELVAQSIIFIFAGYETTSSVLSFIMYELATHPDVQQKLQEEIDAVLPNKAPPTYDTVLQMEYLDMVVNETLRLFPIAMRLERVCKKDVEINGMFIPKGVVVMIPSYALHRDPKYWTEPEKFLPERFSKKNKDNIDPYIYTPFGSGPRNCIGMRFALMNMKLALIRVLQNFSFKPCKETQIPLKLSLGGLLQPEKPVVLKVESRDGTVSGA
Cytochrome P450 2C9 (Homo sapiens), sequence (P11712 whole entry, looked up): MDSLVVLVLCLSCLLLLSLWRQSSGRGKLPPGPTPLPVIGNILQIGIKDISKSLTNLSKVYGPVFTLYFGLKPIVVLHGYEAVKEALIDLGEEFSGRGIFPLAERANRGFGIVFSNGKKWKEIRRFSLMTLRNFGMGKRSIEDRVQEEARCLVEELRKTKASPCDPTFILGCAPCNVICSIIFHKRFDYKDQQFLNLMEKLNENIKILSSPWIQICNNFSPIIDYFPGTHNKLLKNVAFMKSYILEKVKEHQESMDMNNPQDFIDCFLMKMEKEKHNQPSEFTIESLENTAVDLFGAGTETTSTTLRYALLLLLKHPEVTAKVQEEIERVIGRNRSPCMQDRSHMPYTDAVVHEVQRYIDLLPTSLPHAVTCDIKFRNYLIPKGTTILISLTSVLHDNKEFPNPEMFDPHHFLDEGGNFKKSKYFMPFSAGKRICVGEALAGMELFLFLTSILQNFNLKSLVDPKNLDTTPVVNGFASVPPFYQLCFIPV

For the compound `COc1ccccc1CN1CCC2(CC1)CCN(C(=O)c1ccco1)CC2`, the Potency in experiment [1] is > 11.4 µM (inactive). Also, the activity change, negative = inhibition in [2] is -17.3% (inactive); in experiment [7], 3.05% (inactive). Further, the Potency entry in experiment [3], in experiment [5] and in experiment [6] was “inactive” in each case. Further, in experiment [4], the activity, negative = inhibition is -4.26% (inactive). The max response was 1.79% in experiment [7] (setting [15]) and 7.5% in experiment [7] (setting [16]). For the same compound, the outcome in experiment [8] was inactive.

As for `O=C(c1cc(C(F)(F)F)cc(C(F)(F)F)c1)N1CCC2(CCN(Cc3ccccc3)CC2)CC1`, the Potency was > 11.4 µM (inactive) in [1] and > 46 µM (inactive) in experiment [9]. Moreover, the activity change, negative = inhibition in [2] is 9.59% (inactive); in [7], 2.31% (inactive). The Potency entry in experiment [3], in experiment [5] and in [6] was “inactive” throughout. Also, the activity, negative = inhibition in experiment [4] is -1.85% (inactive). Besides, the activation in experiment [10] is 4.02% (inactive). Moreover, the max response is 18.5% in experiment [7] (setting [15]) and 24.9% in experiment [7] (setting [16]). The result in [8] was inactive.

As to `O=C(Nc1ccccc1)N1CC[C@@]2(CCCN(C(=O)c3cc(C(F)(F)F)cc(C(F)(F)F)c3)C2)C1`, the Potency was > 11.4 µM (inactive) in experiment [1], 25.1 µM (active) in [3] and > 46 µM (inactive) in experiment [9]. Moreover, the activity change, negative = inhibition in [2] was -5.62% (inactive); in [7], 4.15% (inactive). For the same compound, the activity, negative = inhibition in experiment [4] is -6.2% (inactive). For the same compound, the Potency entry in [5], in experiment [6], in experiment [11] and in experiment [12] was “inactive” in each case. In addition, the max response in [7] (setting [15]) is -0.407%; in [7] (setting [16]), 6.94%. In addition, in [8], the outcome was inactive.

Regarding `O=C(Oc1ccccc1)N1CCC2(CC1)CN(c1ccncc1)C2`, the Potency in experiment [1] was > 11.4 µM (inactive); in [9], > 46 µM (inactive); in experiment [13], 3.16 µM (active); in [12], 7.94 µM (active). Further, the activity change, negative = inhibition was -1.8% (inactive) in [2] and 1.74% (inactive) in experiment [7]. Besides, the Potency result in [3], in experiment [6] and in experiment [11] was “inactive” each time. Also, the activity, negative = inhibition in experiment [4] is -4.7% (inactive). Besides, the max response turned out to be 0.26% in [7] (setting [15]) and 4.81% in experiment [7] (setting [16]). Besides, the result in experiment [8] was inactive.

`Cn1cccc1C(=O)N1CCC2(CCN(Cc3ccccc3)CC2)CC1`: the Potency was > 11.4 µM (inactive) in experiment [1], > 46 µM (inactive) in [9] and 7.94 µM (active) in experiment [14]. Moreover, the values for the activity change, negative = inhibition in [2] and in [7] were -1.12% (inactive) and 4.86% (inactive), respectively. Further, the Potency result in experiment [3], in [5] and in experiment [6] was “inactive” each time. Moreover, the activity, negative = inhibition in experiment [4] was 4.92% (inactive). The values for the max response in experiment [7] (setting [15]) and in [7] (setting [16]) were 16.4% and 22.8%, respectively. Further, in experiment [8], the result was inactive.

Turning to `O=C(c1cccc(F)c1)N1CCC2(CC1)CN(Cc1ccccc1)C2`, the Potency in experiment [1] is > 11.4 µM (inactive); in experiment [9], > 46 µM (inactive); in [14] it was 5.01 µM (active). Further, the figures for the activity change, negative = inhibition in [2] and in experiment [7] were 0.919% (inactive) and -1.4% (inactive), respectively. In addition, the Potency entry in experiment [3], in experiment [5] and in experiment [6] was “inactive” in each case. Moreover, the activity, negative = inhibition in [4] is 0.079% (inactive). In addition, the results for the max response in experiment [7] (setting [15]) and in [7] (setting [16]) were -5.75% and -4.23%, respectively. The result in experiment [8] was inactive.

For `COc1ccccc1CN1CCC2(CC1)CCN(C(=O)c1cccn1C)CC2`, the Potency is > 11.4 µM (inactive) in experiment [1], > 46 µM (inactive) in [9] and 3.98 µM (active) in experiment [14]. Also, the figures for the activity change, negative = inhibition in [2] and in [7] were 6.08% (inactive) and -1.94% (inactive), respectively. Further, the Potency result in experiment [3], in [5] and in experiment [6] was “inactive” in each case. In addition, in experiment [4], the activity, negative = inhibition is -5.76% (inactive). The max response in [7] (setting [15]) was 8.14%; in experiment [7] (setting [16]) it was 8.04%. Also, the outcome in [8] was inactive.
